Screening data: PubChem, several laboratories
Only some compounds are listed: those with a hit (about 2.3% of all), similar ones and a draw of the others.
hiPSC survival: enhancers of human iPSC single-cell survival | hiPSC single-cell survival, ATPlite luminescence; 100% = ROCK inhibitor wells, 0% = DMSO | survival enhancement, % at 20 µM | hit rate 0.044% among 360,000 | AID 602274; in the data active = survival enhancement above about 18%;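 note: cells exposed to compounds for 16 hours before the ATP read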
CF NFkB block: inhibitors of cystic fibrosis induced NF-kB. AID 588850. KKLEB NF-kB-GFP reporter, PAF-induced, GFP fluorescence overnight. inhibition, % at 5 µM. hit rate 0.86% among 360,000;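 active = at least 50% inhibition at 5 µM, scaled per plate between neutral and stimulator controls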;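 note: PAF is a Pseudomonas aeruginosa culture filtrate used as stimulus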
TWEAK-Fn14 inh: blocks TWEAK-Fn14 interaction in a reporter cell assay; TWEAK-stimulated Fn14 reporter cells, luciferase luminescence, 8 h; inhibition, % at 10 µM; hit rate 2% among 360,000; AID 1159606; in the data active = inhibition above about 50%
KKLEB cytotox: CF airway cell cytotoxicity counter-screen; AID 602141; activity change (cytotoxicity), % at 5 µM; hit rate 0.36% among 360,000; KKLEB CF airway cells viability, ATPlite luminescence, overnight; active compounds read low; cells stimulated with P. aeruginosa culture filtrate;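 active = corrected activity change at or below -50% at 5 µM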
LGR2 antag: blocks bursicon-induced cAMP signaling via Drosophila LGR2; inhibition, % at 9.99 µM; hit rate 0.35% among 380,000; HEK293 LGR2, CRE-luciferase, bursicon-stimulated, 4 h;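 active = drop in luminescence signal, shown as inhibition above about 50% in the replicate tests, limit read from the data, passing the limit was not always enough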;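 note: agonist challenge used bursicon conditioned medium at about half maximal strength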
HIF-2a block: inhibitors of HIF-2a. 786-0 RCC cells HIF-2a reporter, luciferase luminescence, overnight. inhibition, % at 18.8 µM. hit rate 0.72% among 360,000;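 active = inhibition of the luminescence signal of 40% or more relative to plate controls, in a single-dose primary screen at 18.75 µM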
Hits are given with their value; n = inactive; x = not tested or not shown.

SMILES	hiPSC survival	CF NFkB block	TWEAK-Fn14 inh	KKLEB cytotox	LGR2 antag	HIF-2a block
O=C(NC1CCCCC1)C(c1cccnc1)N(C(=O)CCl)c1ccc(F)cc1 (configuration not stated)	n	n	n	n	n	n
Cc1cccc(C)c1Nc1nc2ccccc2o1	n	n	n	n	x	n
CCC(=O)N1CC2(C1)[C@H](c1ccc(-c3ccccc3)cc1)[C@@H](CO)N2C(C)=O	x	x	x	x	n	x
COc1ccccc1N(Cc1ccccc1)S(=O)(=O)c1cccc(C(=O)Nc2ccc(C)cn2)c1	n	n	53	n	n	n
CCCC(=O)N1CC2(C1)CN(C(=O)C1CC1)[C@H](CO)c1[nH]c3cc(OC)ccc3c12	x	x	x	x	n	x
COC(=O)c1ccccc1-c1ccc(/C=N/NC(=O)c2cc3ccccc3o2)o1	n	n	n	n	n	n
COc1ccccc1C1=NNC(=Nc2cccc(S(=O)(=O)N(C)C)c2)SC1	n	n	50	n	n	n
CCc1ccc(-c2csc(NC(=O)c3cccnc3)n2)cc1	n	n	61	n	n	n
CC(=O)c1sc(NC(=O)C2COc3ccccc3O2)nc1C (configuration not stated)	n	n	87.4	n	x	n
Cc1cc(C(=O)COC(=O)c2ccc(Br)o2)c(C)n1C	n	n	n	n	n	n
Cc1cc(C(=O)Nc2cccc3c2O[C@H](CN(C)S(C)(=O)=O)[C@@H](C)CN([C@@H](C)CO)C3=O)n(C)n1	x	x	x	x	n	x
N/C(=N\OC(=O)/C=C/c1ccccc1Cl)c1ccccn1	n	n	75	n	73	n
COc1cc(NC(=O)Nc2ccccc2)c(OC)cc1NC(=O)CN1CCCCC1	n	n	78	n	x	n
c1ccc2c(NCCc3c[nH]c4ccccc34)c3ccccc3nc2c1	n	n	n	n	n	44.4
O=C(Nc1nc2c(s1)CN(Cc1ccccc1)CC2)C1CCC1	n	n	n	n	n	n
O=C(N/N=C/c1cccc(F)c1)c1c(O)c2ccccc2[nH]c1=O	n	65	58	-64	n	n
Cc1ccc(S(=O)(=O)N2C[C@H]3n4c(=O)ccc(=O)n4C[C@H](OC(=O)NCC4CCCCC4)[C@@]3(O)C2)cc1	n	n	61	n	n	n
Cc1cc(C(=O)COC(=O)c2ccc(O)cc2)c(C)n1CC1CCCO1 (configuration not stated)	n	n	n	n	x	n
Nc1nonc1-n1nnc(C(=O)N/N=C/c2cccc(Cl)c2)c1-c1cccs1	n	n	50.6	n	n	n
CCC(Sc1nc(C)cc(C)n1)C(=O)Nc1ccc(Cl)cn1 (configuration not stated)	n	n	59	n	x	n
COCC(=O)Nc1ccc2c(c1)C(=O)N(C)C[C@@H](OC)[C@H](C)CN(C(=O)NC(C)C)[C@@H](C)CO2	x	x	x	x	n	x
Fc1ccc(CSc2nncn2NCc2ccccc2)cc1	n	n	77	n	x	n
Cc1ccc(-n2sc3cc(F)ccc3c2=O)c(C)c1	n	n	n	n	n	n
Cc1ccc(-c2cnc3c(c2)C(=O)N([C@@H](C)CO)C[C@H](C)[C@@H](CN(C)C(=O)Cc2ccccc2)O3)cc1	x	x	x	x	n	x
COc1ccc(-n2cc(-c3ccccc3)c3c(N4CCOCC4)ncnc32)cc1	n	94	n	-100	n	n
SMILES	hiPSC survival	CF NFkB block	TWEAK-Fn14 inh	KKLEB cytotox	LGR2 antag	HIF-2a block
CCc1ccc(C(C(=O)NC2CCCC2)N(C(=O)/C=C/C(=O)Nc2cc(C)on2)c2ccccc2C)cc1 (configuration not stated)	n	n	55.8	n	n	n
O=C(Nc1ccc(CN2CCOCC2)cc1)c1ccc(-c2cc(Cl)ccc2Cl)o1	n	n	76	n	x	n
O=C(N[C@@H]1CC[C@@H](CCNS(=O)(=O)c2ccc(F)cc2)O[C@H]1CO)C1CC1	x	x	x	x	n	x
C[C@@H]1CN([C@H](C)CO)C(=O)c2cc(NS(=O)(=O)c3cn(C)cn3)ccc2O[C@H]1CN(C)Cc1ccc(Cl)c(Cl)c1	x	x	x	x	n	x
Cc1ccsc1C1C(C#N)=C(N)Oc2n[nH]c(C)c21 (configuration not stated)	n	n	61	n	n	n
NCC[C@H]1CC[C@@H](NC(=O)CCN2CCCCC2)[C@H](CO)O1	x	x	x	x	n	x
Cc1csc(=O)n1CCC(=O)OCC(=O)c1c(N)n(CC(C)C)c(=O)n(C)c1=O	n	n	n	n	n	n
CC(C)(C)c1ccc(C(=O)N/C(N)=N/c2nc3ccccc3o2)cc1	n	n	n	n	x	n
Oc1ccc2ccccc2c1N=Nc1ccc(F)cc1	n	n	n	n	n	n
COc1cc(CNc2ncnc3c2ncn3[C@H]2CN(Cc3ccc(C(=O)O)cc3)C[C@@H](CO)O2)cc(OC)c1OC	n	n	n	n	n	n
O=C(NCCc1cccc(Cl)c1)c1ccc(OC2CCN(Cc3ccccn3)CC2)cc1	n	n	82	n	n	n
O=C(O)c1cccc(NC(=S)N/N=C/c2ccccc2OCc2ccc(Br)cc2)c1	n	n	n	n	n	n
CO[C@@H]1CN(C)C(=O)c2cc(NC(=O)c3cnccn3)ccc2OC[C@H](C)N(C(C)=O)C[C@H]1C	x	x	x	x	n	x
COc1ccc(-c2nnc(SCc3csc(N)n3)n2C)cc1	n	n	n	n	x	n
O=C(NCCc1ccccc1)c1ccc([N+](=O)[O-])cc1	n	n	58	n	x	n
O=C(NCc1ccccc1F)c1ccc2c(c1)OCO2	n	n	n	n	n	n
O=C(NC(Nc1nc2ccc([N+](=O)[O-])cc2s1)(C(F)(F)F)C(F)(F)F)c1ccccc1Cl	n	n	90	-53	n	n
C[C@H]1CN([C@@H](C)CO)C(=O)c2c(c3ccccc3n2C)-c2ccccc2CO[C@@H]1CN(C)S(=O)(=O)c1ccc(Cl)cc1	x	x	x	x	n	x
C=CCn1cc(/C=N/Nc2nc3ccccc3[nH]2)c2ccccc21	n	n	53.0	n	n	n
COC(=O)C[C@H]1CC[C@H]2[C@@H](COc3ccc(NS(C)(=O)=O)cc3C(=O)N2C)O1	x	x	x	x	n	x
C[C@@H]1CN([C@H](C)CO)C(=O)c2cc(C#CCN(C)C)cnc2O[C@H]1CN(C)S(C)(=O)=O	x	x	x	x	n	x
CO[C@@H]1CN(C)C(=O)c2cc(NC(=O)C3CC3)ccc2OC[C@H](C)N(CCC(F)(F)F)C[C@H]1C	x	x	x	x	n	x
CN(C)C(=O)[C@@H]1[C@@H](CO)[C@@H]2Cn3c(ccc(C4=CCCCC4)c3=O)[C@@H]2N1Cc1ccccn1	x	x	x	x	n	x
CC(C)(C)n1ncc2c(=O)n(CC(=O)N3CCc4ccccc43)cnc21	n	n	58.8	n	x	n
COc1ccccc1CNC(=O)Cc1ccc(OC)c(OC)c1	n	n	67.6	n	n	n
Cc1ccccc1NC(=O)c1ccc(NS(=O)(=O)c2cc(C(C)(C)C)cc(C)c2C)cc1	n	n	52	n	n	n
Cc1cc(C(=O)COC(=O)c2ccc(O)cc2O)c(C)n1-c1ccccc1	n	n	77	n	x	n
Cc1cc2nc3ccc(=[N+](C)C)cc-3sc2cc1N	n	52	n	n	x	n
Nc1c(C(=O)NCC2CCCO2)sc2nc3c(c(-c4ccco4)c12)CC/C3=C\c1ccco1 (configuration not stated)	n	n	88.9	n	x	n
